Experimental data reported in article PMC4336329 (PLoS ONE, 2015).
In all, about 310,000 compounds went through this assay and about 14,000 (4.5%) showed an effect of 50% or more. The effect is printed as a negative number. The full list was thinned out, with strong results kept by preference.

What follows are compounds tested against human ether-à-go-go-related gene (hERG) potassium channel (human, UniProt Q12809) (assay: primary screen, population patch clamp on CHO cells stably expressing hERG; higher = less effect of the substance).
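Note: peak tail current of the secondary pulse compared with the same well before compound.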

human ether-à-go-go-related gene (hERG) potassium channel, sequence (Q12809 whole entry, looked up): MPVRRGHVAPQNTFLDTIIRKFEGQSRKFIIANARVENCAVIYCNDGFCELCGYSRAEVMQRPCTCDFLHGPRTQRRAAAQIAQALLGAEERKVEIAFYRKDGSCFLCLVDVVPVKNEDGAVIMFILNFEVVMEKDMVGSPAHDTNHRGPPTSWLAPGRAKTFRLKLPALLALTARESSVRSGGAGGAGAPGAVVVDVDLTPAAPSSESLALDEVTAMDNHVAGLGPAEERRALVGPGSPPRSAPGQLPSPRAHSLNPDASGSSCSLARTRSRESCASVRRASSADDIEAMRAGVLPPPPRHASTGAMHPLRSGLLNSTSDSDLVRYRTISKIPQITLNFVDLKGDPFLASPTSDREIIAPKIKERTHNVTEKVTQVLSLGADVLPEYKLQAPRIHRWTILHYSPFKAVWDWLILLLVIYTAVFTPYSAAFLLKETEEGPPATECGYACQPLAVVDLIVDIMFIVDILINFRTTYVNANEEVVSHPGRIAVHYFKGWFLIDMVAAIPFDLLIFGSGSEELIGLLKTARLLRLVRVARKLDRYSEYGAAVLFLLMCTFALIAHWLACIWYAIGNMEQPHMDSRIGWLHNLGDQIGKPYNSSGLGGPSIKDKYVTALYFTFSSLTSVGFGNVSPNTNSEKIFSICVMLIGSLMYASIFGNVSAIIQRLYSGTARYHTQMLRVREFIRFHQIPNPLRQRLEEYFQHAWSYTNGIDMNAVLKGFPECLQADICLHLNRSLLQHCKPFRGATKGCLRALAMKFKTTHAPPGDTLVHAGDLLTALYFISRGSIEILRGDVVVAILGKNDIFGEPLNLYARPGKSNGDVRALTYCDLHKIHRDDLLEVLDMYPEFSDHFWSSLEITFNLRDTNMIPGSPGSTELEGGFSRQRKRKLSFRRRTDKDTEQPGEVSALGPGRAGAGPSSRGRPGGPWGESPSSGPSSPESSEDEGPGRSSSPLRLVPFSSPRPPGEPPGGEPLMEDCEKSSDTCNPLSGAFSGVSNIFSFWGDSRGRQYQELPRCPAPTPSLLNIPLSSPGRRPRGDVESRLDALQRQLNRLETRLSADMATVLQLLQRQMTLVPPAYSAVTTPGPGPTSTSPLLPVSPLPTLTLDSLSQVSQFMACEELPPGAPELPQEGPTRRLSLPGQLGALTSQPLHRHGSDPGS

Row | SMILES | hERG current change (%, negative = inhibition) at 10uM [%]
1 | C=CCNC(=O)c1ccc(CN2CCC(Cc3ccccc3)CC2)cc1 | -66.8
2 | O=C(NC1CCC(=O)N(CCOc2ccccc2)CC1)OCc1ccccc1 (centres unmarked) | -30.2
3 | CC1=NN(C(N)=S)C(=O)C1N=Nc1ccccc1Cl (centres unmarked) | 20.2
4 | O=C(Cc1ccccc1)Nc1cccc(-c2nc3ncccc3o2)c1 | 13.6
5 | CCOC(=O)C1CCN(C(=O)COc2ccc(Br)cc2Br)CC1 | -51.8
6 | CCCC(C(=O)Nc1cccc(S(=O)(=O)N2CCCC2)c1)c1ccccc1 (centres unmarked) | -48.2
7 | COc1ccc(CN2CCN(C3CCOCC3)CC2CCO)c(C)c1C (centres unmarked) | -12.4
8 | NC(=O)CSc1nc2scc(-c3ccc(Cl)cc3)c2c(=O)n1Cc1ccccc1 | 33.1
9 | O=C(Nc1ccccc1)N1CCCN(c2nccc(C(F)(F)F)n2)CC1 | -5.36
10 | CCn1nnc(NC(=O)c2ccc(Br)o2)n1 | 13.7
11 | CCCCn1c(-c2ccco2)n[nH]c1=S | 16.9
12 | Cc1cc(C)cc(NC(=O)CSc2nc(=O)n(CCCN3CCOCC3)c3c2CCCC3)c1 | -55.2
13 | COCc1cc(C)nc2sc(C(=O)Nc3ccc(OC)cc3)c(N)c12 | 12.5
14 | Cc1nc2c(C#N)cnn2c2c1CCN2CC1CCCO1 (centres unmarked) | -51.7
15 | C=CCNCCCCOc1ccc(Br)cc1C.O=C(O)C(=O)O | -41
16 | Cc1ccc(-n2c(=O)c3sccc3n(CC(=O)NC3CCCCC3)c2=O)cc1 | 9.86
17 | Cc1noc(C)c1S(=O)(=O)N1CCC(C(=O)NC2CCN(Cc3ccccc3)CC2)CC1 | -25
18 | O=C(NCC1CCCO1)c1onc(CSc2ccc(F)c(F)c2)c1C(=O)O (centres unmarked) | 1.63
19 | Cc1cccc(-c2nsc(SCC(=O)c3ccc(Cl)cc3)n2)c1 | 23.3
20 | Cc1nc2scc(C)n2c(=O)c1S(=O)(=O)NCC1CCN(Cc2ccc(Cl)cc2)CC1 | -50.1
21 | O=[N+]([O-])c1ccc(N2CCN(C(=S)Nc3ccc(F)cc3F)CC2)cc1 | -18.5
22 | CC1(C)CC(N2CCN(Cc3ccccc3)CC2)=CC(=[N+]2CCCCC2)C1.[I-] | 7.04

Row | SMILES | hERG current change (%, negative = inhibition) at 10uM [%]
23 | COc1ccc(C(=O)OCC(=O)NCC2CCCO2)cc1[N+](=O)[O-] (centres unmarked) | 2.12
24 | COc1ccc(NC(=O)/C(=C\c2ccc(OS(=O)(=O)c3ccc(C)cc3)cc2)NC(=O)c2ccccc2)cc1 | 17.1
25 | O=C(CN1CCN(S(=O)(=O)c2ccccc2)CC1)Nc1ccc([N+](=O)[O-])cc1 | -73.4
26 | O=C1CC(c2cccnc2)=NN1c1ccc(Cl)cc1Cl | 12.1
27 | Cc1cccc(C(CC(=O)N2CCCC2)c2ccccc2)c1O (centres unmarked) | -19.4
28 | COc1ccc(C2c3ccc4ccccc4c3Oc3ncn(CCO)c(=N)c32)cc1 (centres unmarked) | -74.2
29 | CS(=O)(=O)c1ccc(-c2cccc(NC(=O)COc3ccccc3)c2)nn1 | -3.45
30 | N=c1c2c3c(sc2ncn1N)CCCCC3 | -12.6
31 | CCC(c1nnnn1C1CCCCC1)N1CCN(C2CCCC2)CC1.Cl (centres unmarked) | -3.77
32 | O=C(CN1C(=O)c2ccccc2C1=O)Nc1cccc(S(=O)(=O)Nc2ccccc2Cl)c1 | 19.9
33 | Br.CCCCCCN1Cc2ccccc2C1 | -39.3
34 | CN(C)c1ccc(CN(Cc2ccco2)C(=O)c2ccco2)cc1 | -30.1
35 | O=C(C[n+]1ccccc1)c1ccc(Cl)cc1.[I-] | 10
36 | CCCCNC(=O)C1CCN(S(=O)(=O)N2CCOCC2)CC1 | 5.58
37 | Nc1c(NCCc2ccccc2)c2ccccc2oc1=O | -11.9
38 | O=C(CSc1nc2c(c(=O)n1-c1ccc(F)cc1)SCC2)NCC1CCCO1 (centres unmarked) | -2.45
39 | Cc1cc(C)nc(SCC(=O)N/N=C/c2ccc3c(c2)OCO3)n1 | 8.05
40 | CN1C(C(=O)NCc2ccc(OC(F)(F)F)cc2)CC2Cn3c(nc4ccccc43)C21 (centres unmarked) | -78.7
41 | CCC(C)c1ccccc1N1CC(C(=O)Nc2ccc(S(=O)(=O)N3CCOCC3)cc2)CC1=O (centres unmarked) | -9.78
42 | Cc1ccnc(NCn2nnc3ccccc32)c1 | 7.69
43 | CSc1nnc(NC(=O)c2cccc(S(=O)(=O)N3CCOCC3)c2)s1 | -5
44 | O=C(CSc1nnc(COc2ccc(Cl)cc2)o1)NC1CC2CCC1C2 (centres unmarked) | 11.5

Row | SMILES | hERG current change (%, negative = inhibition) at 10uM [%]
45 | Cc1cccc(OCC(=O)Nc2ccc3c(c2)nc(CN2CCCCC2)n3C)c1.Cl | -25.3
46 | Cn1c(SCc2ccc(C#N)cc2)nnc1-c1ccncc1 | -19.7
47 | CCOC(=O)N1CCN(C(=O)CSc2nnc(CNC(=O)c3ccccc3F)o2)CC1 | 6.37
48 | O=C(Nc1ccc(S(=O)(=O)N2CCCCC2)cc1)c1ccco1 | -10.7
49 | CCCCNC(=O)C1CCN(Cc2ccc(OCc3ccccc3)c(OC)c2)CC1.O=C(O)C(=O)O | -67.2
50 | C=CCn1c(SCc2ccccc2C#N)nnc1-c1ccccc1O | -23.7
51 | Cc1ccc(S(=O)(=O)N2CCN(C(=O)CN3C(=O)NC4(CCCCC4)C3=O)CC2)c(C)c1 | 1.52
52 | C/C=C\C=C\C(=O)N1CC2(CC(c3cccc(NC(=O)CC(c4ccccc4)c4ccccc4)c3)=NO2)C[C@H]1C(N)=O (some centres unmarked) | 0.883
53 | CCN(CC)CCNC(=O)c1c(O)c2ccccc2n(Cc2ccccc2)c1=O.Cl | -63
54 | COc1ccccc1N1CCN(C(=O)c2cc(-c3ccccc3)on2)CC1 | 8.22
55 | CCOC(=O)C1CCCN(C(=O)c2sc3nc(-c4ccc(OC)cc4)cn3c2C)C1 (centres unmarked) | -55.4
56 | COc1cc(C(=O)NCC(=O)N2CC=C(c3ccccc3)CC2)cc(OC)c1OC | -51.2
57 | Cn1c(SCC(=O)c2cc(Cl)c(Cl)s2)nnc1-c1ccco1 | -60.5
58 | CC(C)C(=O)Nc1nnc(Cc2c[nH]c3ccccc23)s1 | 28
59 | CCOC(=O)c1sc2nc(N3CCCC3)c3c(c2c1N)CC(C)(C)OC3 | 10.4
60 | Cc1ccccc1-n1nnc2c(=O)oc3ccccc3c21 | 8.96
61 | Cc1ccc2nc(-c3ccccc3O)c(Nc3ccc4c(c3)OCCO4)n2c1 | 9.98
62 | Cc1cc(C)cc(Oc2c(C(F)(F)F)oc3cc(OCC(=O)O)ccc3c2=O)c1 | 4.25
63 | CCC(C)(C)C1CCC(=NNC(=O)c2ccoc2C)CC1 (centres unmarked) | 6.38
64 | COC(=O)CSc1nc2c(c(=O)[nH]c(=O)n2C)n1CCC(C)C | -3.93
65 | O=C(NCCC(=O)N(Cc1ccco1)Cc1cccs1)c1ccc(Br)cc1 | -58.7
66 | CC(C(=O)Nc1cccc(S(=O)(=O)N2CCOCC2)c1)N1CCN(c2ccc(F)cc2)CC1 (centres unmarked) | -40.3

Row | SMILES | hERG current change (%, negative = inhibition) at 10uM [%]
67 | COc1ccc(NC(=O)CN2CCN(c3nc(-c4ccc(F)cc4)cs3)CC2)c(OC)c1 | 20.7
68 | CCOc1ccc(Br)cc1S(=O)(=O)Nc1ccc(C(=O)OCC(=O)N(C)c2ccccc2)cc1 | 12.7
69 | OC(CSc1c(Cl)cccc1Cl)CN1CCN(c2ccc(F)cc2)CC1 (centres unmarked) | -40.3
70 | O=C(C1CCCN(S(=O)(=O)c2ccc(Br)cc2)C1)N1CCN(Cc2ccccc2)CC1 (centres unmarked) | -55.1
71 | COc1ccc(NC(=O)NNC(=O)COc2ccc3cc(Br)ccc3c2)c(OC)c1 | 19.2
72 | N#Cc1nc(-c2ccco2)oc1NCCN1CCOCC1 | 7.46
73 | COc1ccccc1NC(=S)N(CCCN1CCOCC1)Cc1cccs1 | -35.6
74 | COc1ccc(OCCOC(=O)c2nc3nccc(C)n3n2)cc1 | -3.15
75 | O=C(NC(=S)Nc1cc(Cl)ccc1N1CCOCC1)c1ccc(-c2cccc(Cl)c2)o1 | 8.91
76 | Cc1c(Cc2ccccc2)c(NCCN(C)C)n2c(nc3ccccc32)c1C#N | -32.4
77 | Cc1nn(-c2ccccc2)c(N2CCCC2)c1/C=N/NC(=O)c1cc2ccccc2cc1O | -55.5
78 | CCOC(=O)CSc1nnc(-c2c[nH]c3ccccc23)n1CC | -10.3
79 | CC1CCN(C(=O)COC(=O)c2ccc(=O)n(Cc3ccccc3)n2)CC1 | -0.635
80 | N#Cc1ccccc1Sc1ccccc1C(=O)NCC(c1ccco1)N1CCCC1 (centres unmarked) | -27.9
81 | CCS(=O)(=O)N1CCN(C2Cc3ccccc3C2)CC1.O=C(O)C(=O)O | 3.3
82 | CCc1c(C)nc2ncnn2c1N1CCN(S(=O)(=O)c2ccc(OC)cc2)CC1 | -36
83 | CCOc1ccc(CN(C)CCc2ccccn2)cc1.O=C(O)C(=O)O | -77.8
84 | COc1ccc(NC(C)=O)cc1S(=O)(=O)N(C)Cc1c(C)nn(-c2ccccc2)c1C | -13
85 | CCn1cc(C(=O)NCCc2ccccc2)c(=O)c2cc(S(=O)(=O)N3CCCC3)ccc21 | 1.7
86 | OC(COc1ccc2ccccc2c1)CN1CCN(c2ccc(F)cc2)CC1 (centres unmarked) | -28
